# Key:
# Assay in all cases: PBM binding z-score (relative to random genomic background probes); higher = stronger binding; sequences stand for … in GC…GCGATTGACAGCGTAGAATGAAGG
# [1] = tested on: FXR:RXRa (NR concentration 270 nM, RXRa partner concentration 90 nM)
# In short: (§1)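 On custom Agilent 4×180K arrays, double-stranded probes with 34-nt variable regions carried direct-repeat seeds, single-nucleotide variants, half-site ablations or random human genomic background. Ligand-free nuclear receptor dimers were applied for 1 h, and binding was read with antibodies against each partner (one per run). Binding z-scores come from regression-normalized fluorescence, with the random background probes as reference.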
# [2] = tested on: LXRa:RXRa (NR concentration 270 nM, RXRa partner concentration 90 nM)
# In short: as §1
# [3] = tested on: LXRa homodimer (NR concentration 270 nM)
# In short: as §1
# [4] = tested on: LXRb:RXRa (NR concentration 270 nM, RXRa partner concentration 90 nM)
# In short: as §1
# [5] = tested on: LXRb homodimer (NR concentration 270 nM)
# In short: as §1
# [6] = tested on: PPARa:RXRa (NR concentration 270 nM, RXRa partner concentration 90 nM)
# In short: as §1
# [7] = tested on: PPARg:RXRa (NR concentration 180 nM, RXRa partner concentration 90 nM)
# In short: as §1
# [8] = tested on: PPARg:RXRa 270nM:90nM, anti-RXR (NR concentration 270 nM, RXRa partner concentration 90 nM)
# In short: as §1
# [9] = tested on: PPARg:RXRa 30nM:10nM, anti-RXR (NR concentration 30 nM, RXRa partner concentration 10 nM)
# In short: as §1
# [10] = tested on: PPARg:RXRa 90nM:30nM, anti-RXR (NR concentration 90 nM, RXRa partner concentration 30 nM)
# In short: as §1
# [11] = tested on: PPARg:RXRa DBDmut IVT, anti-RXR (DBD mutation: RXRa K156A/R161A, NR concentration 270 nM, RXRa partner concentration 90 nM)
# In short: as §1
# [12] = tested on: PPARg:RXRa IVT, anti-PPARg (NR concentration 270 nM, RXRa partner concentration 90 nM)
# In short: as §1
# [13] = tested on: PPARg DBDmut:RXRa IVT, anti-PPARg (DBD mutation: PPARg1 K132A/R137A, NR concentration 270 nM, RXRa partner concentration 90 nM)
# In short: as §1
# [14] = tested on: PPARg DBDmut IVT, anti-PPARg (DBD mutation: PPARg1 K132A/R137A, NR concentration 270 nM)
# In short: as §1
# [15] = tested on: PPARg homodimer (NR concentration 180 nM)
# In short: as §1
# [16] = tested on: PXR:RXRa (NR concentration 270 nM, RXRa partner concentration 90 nM)
# In short: as §1
# [17] = tested on: PXR homodimer (NR concentration 270 nM)
# In short: as §1
# [18] = tested on: RARa:RXR (NR concentration 270 nM, RXRa partner concentration 90 nM)
# In short: as §1
# [19] = tested on: RARa homodimer (NR concentration 270 nM)
# In short: as §1
# [20] = tested on: RARb:RXRa (NR concentration 270 nM, RXRa partner concentration 90 nM)
# In short: as §1
Sequence,PBM binding z-score [1],PBM binding z-score [2],PBM binding z-score [3],PBM binding z-score [4],PBM binding z-score [5],PBM binding z-score [6],PBM binding z-score [7],PBM binding z-score [8],PBM binding z-score [9],PBM binding z-score [10],PBM binding z-score [11],PBM binding z-score [12],PBM binding z-score [13],PBM binding z-score [14],PBM binding z-score [15],PBM binding z-score [16],PBM binding z-score [17],PBM binding z-score [18],PBM binding z-score [19],PBM binding z-score [20]
CCTATTAGTTGACCATAAGGGCGACCGAAGCTCG,0.484,0.482,0.301,0.554,0.545,0.197,0.29,0.138,-0.288,0.134,0.603,0.201,-0.102,0.933,2.13,0.235,0.541,0.509,1.68,0.951
TCTCGGAGGACGCGAAAGGTCAGAGCTCGACATC,2.41,3.21,1.27,2.37,-0.501,3.2,1.67,3.46,2.47,3.21,0.887,0.996,1.57,0.428,2.2,3.7,0.0066,4.09,0.692,3.89
CGTACAAGGTCAAGGTCAGTGAAAGAGACTCGAA,7.99,5.91,1.33,5.06,1.34,6.47,7.35,6.73,3.62,5.87,4.64,5.48,1.83,0.837,4.4,5.27,1.65,5.96,2.4,5.65
CAAACTATGTCACCGGAAGGTCAAAGTCCGCATG,3.73,3.78,4.13,3.89,1.52,4.37,3.69,4.08,1.4,2.98,5.08,5.25,0.711,1.64,3.93,4.29,2.1,4.93,2.43,3.7
AATACATGGTCATCGTAGGCCAGAGTACGCACAG,0.0777,0.702,0.0647,-0.141,-0.0432,0.289,1.22,0.533,0.2,0.514,0.199,1.21,0.624,0.968,-0.153,0.3,-0.157,0.574,0.339,1.14
AGTTACGGGTCAACGAGGTTATAGCACGCGTATA,6.05,5.15,0.781,4.47,0.793,5.63,5.57,5.55,2.17,4.38,2.76,3.97,0.585,1.05,1.48,5.12,2.21,4.6,0.766,4.16
ATCGAATGGTCGACGAGGTGAGTATACACCGTTT,-0.323,-0.552,-0.816,-0.341,-0.342,-0.212,0.744,-0.273,0.119,-0.347,-0.664,0.567,-0.0586,-0.0219,-0.342,-0.323,-0.282,-0.136,-0.0822,0.37
TCTTGTAGATCAATAGGGGTTAAGAAAGTGCGCT,1.29,4.13,0.187,2.93,0.868,2.7,0.337,2.1,2.94,2.42,2.59,1.26,1.26,1.11,1.01,3.87,0.265,2.8,0.509,1.2
AGAATGAGGTTATAGGTAGATCAGGGAAGAAAGT,2.06,2.1,0.425,1.89,0.41,3.67,4.23,4.73,3.33,4.47,2.86,2.76,1.2,1.03,1.63,1.52,1.49,1.93,1.46,1.72
TCATATACGTAAAGGTGAAAGTCGAACGATATGA,0.717,1.21,-0.0647,1.44,0.339,2.63,1.64,2.52,3.86,3.15,1.6,1.61,1.06,2,0.594,1.1,-0.24,1.55,0.587,2.04
TCTCGAAGGACACGAAGGTCAGAGCTTTCCAGAG,1.04,1.12,-0.125,1.03,-0.73,1.91,0.515,1.8,2.96,2.27,1.58,1.03,-0.558,-0.971,1.64,1.54,0.219,2.12,0.163,3.34
ATATGTAGGTTCAGGGTCATTCAGGTTGGTTCGC,4.82,4.56,2.81,4.44,1.46,5.2,7.3,7.14,6,7.46,3.41,4.69,1.38,1.25,3.72,5.44,5.1,5.15,2.39,3.41
TTACCAAGGTGAGCTGAGGTCGTTGAGCCAACTC,1.91,1.27,-0.402,0.809,-1.19,1.84,-0.225,0.876,-0.207,0.236,0.949,1.75,-0.809,-0.728,-0.0553,5.03,0.369,2.08,-0.816,1.76
AATACAGGGTCATCGTAGGCCCGAGTACGCACAG,6.78,5.81,2.32,3.99,0.935,5.82,6.57,6.13,2.54,5.01,2.64,3.72,0.916,-0.158,1.25,3.92,0.581,4.7,0.922,4.23
CTAACTAGGTCATCCAGGACAGTGAATACATTGA,4.13,3.08,1.1,2.34,0.444,5.16,8.66,7.07,4.48,7.08,8.55,8.68,3.4,1.83,2.45,2.07,1.37,2.83,0.768,3.88
CGTCCAAAGTCATAGGAGGTCAGTGAAGACAGAT,2.25,4.11,1.4,2.44,0.026,2.82,0.638,0.912,-0.0337,0.296,0.497,1.53,0.0341,0.213,1.59,3.35,1.12,2.86,1.34,2.7
CCTACTGGGCCAGCAGGTCATTGATATCAACGTT,0.852,0.958,0.496,1.21,-0.78,2.51,2.26,2.84,1.09,2.63,3.7,4.16,-0.155,-0.528,1.02,1.46,-0.0906,1.8,-0.335,1.88
TTATATAGGTAATACAGGTGAAAGTCGGCATCTA,0.622,1.12,0.509,0.772,0.539,2.7,3.5,3.07,2.07,2.5,6.01,5.97,1.64,2.72,1.34,0.367,0.343,0.639,1.4,0.616
GCTCGGAGGACAAGGTCAGAGCGTTGTCCGTAGA,2.18,1.74,-0.229,1.46,-0.608,2.61,0.378,1.37,-0.49,0.635,-0.242,0.658,-1.14,-1.68,0.169,1.68,-0.131,2.07,-0.539,3.4
CCTACTGGGCCACGAAAGGTCGTTGATTCAGTGA,0.933,1.81,0.373,1.5,-0.704,2.67,2.53,2.93,0.0833,1.96,5.8,5.18,-0.547,-0.744,1.16,2.77,0.256,2.19,-0.764,1.84
GCGACTGGCGCATCAGCAGGTTACCATAACTTAA,-0.425,-0.781,-0.313,-0.631,-1.19,-0.493,-0.0523,-0.785,-0.798,-0.75,-0.575,-0.748,-1.28,-1.31,-0.552,-0.518,-0.619,-0.34,-0.992,-1.03
ATCGAAAGGTCGTAAGGTGAGTATACAGAAAGGC,4.53,3.79,0.462,2.98,0.6,4.62,3.45,3.46,1.6,2.5,0.287,2.13,1.43,1.06,2.31,2.96,0.735,4.21,0.848,3.72
GCTAGTTGGGCAGTAAAAGGTCACACACCGGTCG,3.19,4.3,4.34,3.64,0.418,4.28,2.12,3.8,1.65,3.19,0.484,2.09,-0.128,-0.41,4.82,5.1,1.13,6.26,2.32,4.16
ACTTGTTGGTCAGCTGAGGTCACACACAATTCGG,3.37,3.31,2.13,3.51,0.632,3.79,1.8,2.46,0.673,1.95,1.72,2.7,1.08,0.437,2.22,5.63,1.27,4.54,0.13,3.71
CCTTACGGGTCACTGACAGGATATAGCATTTGGA,5.3,3.68,0.191,3.28,-0.185,5.22,4.58,4.24,1.5,2.88,3.33,3.54,1.02,0.966,2.23,3.03,0.183,3.85,1.33,3.95
TAGCCTAGGTCATTGGGCCAGTTTAGTACGCATC,4.25,3.21,0.757,2.35,0.194,3.88,3.49,3.27,0.719,2.06,2.53,3.45,-0.6,0.202,0.893,1.71,-0.11,2.11,-0.422,3.52
TCTATTGGTTGATTAGGGCAACCGAAACAGCGGA,0.575,0.37,-0.105,0.525,0.775,0.817,0.0989,1.86,3.2,2.59,1.96,1.31,1.58,0.647,1.38,0.573,0.277,0.835,0.652,1.06
CTTCCAAGGTCATAGGAGGTCAGTGAAGACAGAT,7.67,7.56,6.46,6,1.51,6.02,5.71,6.17,2.87,4.89,3.59,4.67,1.93,1.31,4.55,6.93,4.92,6.14,3.57,5.42

# From the supplement of paper PMC6555819
